Data as given in PubChem BioAssay.
Calls of active or inactive are those of the source.

System: not listed separately
Experiment: modulators of S6 phosphorylation in cells, primary screen, cell-based, A549, cytoblot, luminescence, serum-stimulated (AID 1158);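 also: serum-stimulated A549 lung adenocarcinoma cells; signal is phosphorylated S6 detected by cytoblot immunostaining with HRP secondary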
Conditions: A549 phospho-S6 cytoblot, 5 h, higher = more signal

| Structure (SMILES) | z-score |
| --- | --- |
| O=C1C2C=CC(C(O)C(c3ccccc3)c3ccccc3)N(Nc3ccccc3)C2C(=O)N1c1ccccc1 (stereo unspecified) | -1.25 |
| CC(C)CNC(=O)[C@@]1(C)c2ccccc2C(=O)N(Cc2cc(F)cc(C(F)(F)F)c2)[C@H]1c1ccc(CO)cc1 | 0.0857 |
| Cc1c(NC(=O)/C(C#N)=C/c2ccc(Cl)cc2)c(=O)n(-c2ccccc2)n1C | 0.776 |
| CN1C(=O)[C@]2(CCS(=O)(=O)c3ccccc3)N=C(c3ccc(OCCCO)cc3)O[C@@H]2c2ccccc21 | -0.0831 |
| COc1cccc(C[C@H]2C[C@@H](CO[Si](C(C)C)(C(C)C)C(C)C)N3C(=O)[C@@]4(C(C)=O)O[C@@]23[C@@H]2C(=O)N(C)C(=O)[C@@H]24)c1 | -0.669 |
| CC(=O)n1cc(C(O)C2C=CC3C(=O)N(c4ccccc4)C(=O)C3N2Nc2ccccc2F)c2ccccc21 (stereo unspecified) | 0.988 |
| CC=CC(O)C1C=CC2C(=O)N(C)C(=O)C2N1NC(=O)OC(C)(C)C (stereo unspecified) | -1.42 |

Molecular target: NADPH oxidase 2 (Homo sapiens) (UniProt P04839)
Sequence (P04839 whole entry, looked up): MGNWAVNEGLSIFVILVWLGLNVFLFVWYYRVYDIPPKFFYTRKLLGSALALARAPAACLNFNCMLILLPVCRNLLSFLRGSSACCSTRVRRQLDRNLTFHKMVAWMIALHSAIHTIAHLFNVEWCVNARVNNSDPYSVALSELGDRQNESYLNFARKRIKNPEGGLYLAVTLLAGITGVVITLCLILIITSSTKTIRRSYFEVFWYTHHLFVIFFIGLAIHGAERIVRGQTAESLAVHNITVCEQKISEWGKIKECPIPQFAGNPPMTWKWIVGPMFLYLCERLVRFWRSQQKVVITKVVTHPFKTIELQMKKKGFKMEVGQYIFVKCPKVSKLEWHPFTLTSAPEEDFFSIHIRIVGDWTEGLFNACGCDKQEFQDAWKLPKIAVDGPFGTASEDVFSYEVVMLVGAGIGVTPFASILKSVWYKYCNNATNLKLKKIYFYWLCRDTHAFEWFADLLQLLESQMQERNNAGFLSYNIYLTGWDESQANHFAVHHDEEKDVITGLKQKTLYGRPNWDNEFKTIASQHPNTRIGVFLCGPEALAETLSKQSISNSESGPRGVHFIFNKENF
Experiment: NOX2-dependent H2O2 signal modulators, primary screen, NOX inhibitor project, cell-based, HEK293-NOX2, PMA-stimulated, Amplex Red fluorescence (AID 1159); also: test concentration not given here
Conditions: 45 min, higher = more signal, called active from +8 up or from −8 down

| Structure (SMILES) | z-score |
| --- | --- |
| CCCCC(=C=CC[C@@H](O)c1cccc(OCCO)c1)CCO | -0.681 (inactive) |
| C=CCOC(=O)[C@@H]1[C@H]2C(=O)O[C@H](c3ccccc3)[C@H](c3ccccc3)N2[C@H](c2ccc(OCCOC(=O)[C@H]3C[C@H]4C(=O)NCC(=O)N4[C@H]3c3ccc(O)cc3)cc2)[C@@]12C(=O)Nc1ccc(I)cc12 | 0.588 (inactive) |
| CN1C=C(C(=O)OCCS(C)(=O)=O)C(C(=O)OCCS(C)(=O)=O)=CC(CCCO)=CC1c1ccc(CN2CCCC2)cc1 (stereo unspecified) | 0.526 (inactive) |
| COCCOC(=O)N1C(=O)[C@@]2(c3cc(C#CC4(O)CCCCCC4)ccc31)[C@H](C(=O)N1CCc3cc(OC)c(OC)cc3C1)[C@H]1C(=O)O[C@H](c3ccccc3)[C@H](c3ccccc3)N1[C@@H]2c1ccc(O)cc1 | 2.19 (inactive) |
| O=C1O[C@@H](c2ccccc2)[C@@H](c2ccccc2)N2[C@@H](c3ccc(OCCO)cc3)[C@]3(C(=O)Nc4ccc(C#CCCO)cc43)[C@@H](C(=O)Nc3nc4ccccc4s3)[C@H]12 | 0.762 (inactive) |
| COCCCNC(=O)[C@@H]1c2ccccc2C(=O)N(C2CCCCC2)[C@H]1c1ccc(CO)cc1 | 0.422 (inactive) |
| C=CC[C@]1(C(=O)NCc2ccccc2)COC(c2ccc(OCCCO)cc2)=N1 | -2.18 (inactive) |
| CN(C)CCCNC(=O)[C@@]1(Cc2ccccc2I)c2ccccc2C(=O)N(Cc2ccccc2)[C@H]1c1ccc(CO)cc1 | -8.23 (active) |
| COc1cccc(OC)c1C(=O)O[C@H]1[C@@H]2OC(=O)[C@H](Cc3cccc(Br)c3)C/C=C/C[C@@H](Cc3cccc(Br)c3)C(=O)O[C@H]2[C@@H](OC)O[C@@H]1CO | -0.443 (inactive) |
| [N-]=[N+]=NCc1ccccc1C[C@]1(C(=O)NCc2ccccc2)N=C(c2ccc(OCCCO)cc2)O[C@H]1c1ccccc1CN=[N+]=[N-] | -1.09 (inactive) |
| COCCOC(=O)N1C(=O)[C@@]2(c3cc(C#Cc4ccc(OC)cc4)ccc31)[C@H](c1ccc(OCCO)cc1)N1[C@H](c3ccccc3)[C@H](c3ccccc3)OC(=O)[C@H]1[C@@H]2C(=O)N1CCCCCCC1 | 0.928 (inactive) |
| Cc1ccc(S[C@]2(C(=O)NC3CC3)CC(=O)N(Cc3cc(C(F)(F)F)cc(C(F)(F)F)c3)[C@@H]2c2ccc(CO)cc2I)cc1 | 1.52 (inactive) |
| CC1(C)OC[C@@]23C=C(Br)[C@@H](C[C@H]12)[C@@]1(CO1)C3=O | 0.173 (inactive) |
| CCOC(=O)C1=CC[C@@H](c2ccccc2)N(S(=O)(=O)c2ccc(C)cc2)[C@H]1C#N | 0.426 (inactive) |
| COc1ccccc1CN1C(=O)c2ccccc2[C@](Cc2ccccc2I)(C(=O)NCCCN(C)C)[C@@H]1c1ccc(CO)cc1 | -10.2 (active) |
| CCCC=C(CCC)[C@@H](NC(=O)c1ccco1)c1ccc(C(=O)OC)cc1 | -0.0272 (inactive) |
| CC(C)(C)OC(=O)CC[C@]1(C(N)=O)N=C(c2ccc(OCCCO)cc2)O[C@H]1c1ccccc1CN=[N+]=[N-] | 0.709 (inactive) |
| COc1ccc(NN2C(C(O)c3cc(C(F)(F)F)cc(C(F)(F)F)c3)C=CC3C(=O)N(C4CCCCC4)C(=O)C32)cc1 (stereo unspecified) | -0.934 (inactive) |
| COc1ccc(CCNC(=O)[C@@]2(C)c3ccccc3C(=O)N(Cc3cc(C(F)(F)F)cc(C(F)(F)F)c3)[C@H]2c2ccc(CO)cc2)cc1 | -3.19 (inactive) |
